# Reference: the supplement of paper PMC8728848
# The entries come from a sample that favours the strongest signals as a whole.
# B1: CFEM-SCL (Saccharomyces cerevisiae), O13547 (protein)
# chain: MRATTLLSSVVSLALLSKEVLATPPACLLACVAQVGKSSSTCDSLNQVTCYCEHENSAVKKCLDSICPNNDADAAYSAFKSSCSEQNASLGD
# Experiments:
# Assay in all cases: glycan array binding signal (z-score within array); higher = stronger binding
# Settings in all cases: glycan notation: IUPAC condensed, linker removed
# [1] = target: Fuc(a1-2)Gal(b1-3)[Fuc(a1-4)]GlcNAc(b1-3)[Fuc(a1-3)[Gal(b1-4)]GlcNAc(b1-6)]Gal(b1-4)Glc
# How it was run: (§1)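 Arrays were curated from the Consortium for Functional Glycomics database, 3228 in total, and kept only where the protein sequence was available. Binding is expressed as a within-array Z-score. This score was averaged across arrays of the same protein sequence at different concentrations or buffers and across linkers, and negative values can be read as non-binding.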
# [2] = target: Fuc(a1-2)Gal(b1-4)GlcNAc(b1-2)[Fuc(a1-2)Gal(b1-4)GlcNAc(b1-4)]Man(a1-3)[Fuc(a1-2)Gal(b1-4)GlcNAc(b1-2)Man(a1-6)]Man(b1-4)GlcNAc(b1-4)GlcNAc
# How it was run: as §1
# [3] = target: Fuc(a1-2)Gal(b1-4)GlcNAc(b1-3)GalNAc
# How it was run: as §1
# [4] = target: Fuc(a1-2)Gal(b1-4)[Fuc(a1-3)]GlcNAc(b1-3)GalNAc
# How it was run: as §1
# [5] = target: Fuc(a1-2)Gal6S(b1-3)GlcNAc
# How it was run: as §1
# [6] = target: Fuc(a1-2)[Gal(a1-3)]Gal(b1-3)GlcNAc(b1-6)GalNAc
# How it was run: as §1
# [7] = target: Fuc(a1-2)[Gal(a1-3)]Gal(b1-4)GlcNAc(b1-3)GalNAc
# How it was run: as §1
# [8] = target: Fuc(a1-2)[GalNAc(a1-3)]Gal(b1-3)GlcNAc(b1-6)GalNAc
# How it was run: as §1
# [9] = target: Fuc(a1-2)[GalNAc(a1-3)]Gal(b1-4)[Fuc(a1-3)]GlcNAc(b1-3)GalNAc
# How it was run: as §1
# Fuc(a1-3)GlcNAc = target: Fuc(a1-3)GlcNAc
# How it was run: as §1
# [10] = target: Fuc(a1-3)[Gal(b1-4)]GlcNAc(b1-3)Gal(b1-4)[Fuc(a1-3)]GlcNAc
# How it was run: as §1
# [11] = target: Fuc(a1-3)[Gal(b1-4)]GlcNAc(b1-6)GalNAc
# How it was run: as §1
# [12] = target: Fuc(a1-3)[Gal(b1-4)]GlcNAc6S
# How it was run: as §1
# [13] = target: Gal(a1-3)Gal(b1-3)GlcNAc(b1-2)Man(a1-3)[Gal(a1-3)Gal(b1-3)GlcNAc(b1-2)Man(a1-6)]Man(b1-4)GlcNAc(b1-4)GlcNAc
# How it was run: as §1
# [14] = target: Gal(a1-3)Gal(b1-4)GlcNAc(b1-3)GalNAc
# How it was run: as §1
# [15] = target: Gal(a1-3)[Gal(a1-4)]Gal(b1-4)GlcNAc
# How it was run: as §1
# Gal(b1-2)Gal = target: Gal(b1-2)Gal
# How it was run: as §1
# Gal(b1-3)Gal = target: Gal(b1-3)Gal
# How it was run: as §1
# Gal(b1-3)Gal(b1-4)GlcNAc = target: Gal(b1-3)Gal(b1-4)GlcNAc
# How it was run: as §1
# Gal(b1-3)GalNAc = target: Gal(b1-3)GalNAc
# How it was run: as §1
# Gal(b1-3)GalNAc(b1-3)Gal = target: Gal(b1-3)GalNAc(b1-3)Gal
# How it was run: as §1
# [16] = target: Gal(b1-3)GalNAc(b1-4)Gal(b1-4)Glc
# How it was run: as §1
# [17] = target: Gal(b1-3)GalNAc(b1-4)[Neu5Ac(a2-3)]Gal(b1-4)Glc
# How it was run: as §1
# [18] = target: Gal(b1-3)[Neu5Ac(a2-6)]GalNAc
# How it was run: as §1
# [19] = target: Gal(b1-4)GlcNAc(b1-2)Man(a1-3)[Man(a1-6)]Man(b1-4)GlcNAc(b1-4)GlcNAc
# How it was run: as §1
# [20] = target: Gal(b1-4)GlcNAc(b1-2)[Gal(b1-4)GlcNAc(b1-6)]Man(a1-6)[GlcNAc(b1-4)][Gal(b1-4)GlcNAc(b1-2)Man(a1-3)]Man(b1-4)GlcNAc(b1-4)GlcNAc
# How it was run: as §1
# [21] = target: Gal(b1-4)GlcNAc(b1-3)Gal(b1-4)GlcNAc(b1-3)Gal(b1-4)GlcNAc(b1-3)Gal(b1-4)GlcNAc(b1-2)Man(a1-3)[Gal(b1-4)GlcNAc(b1-3)Gal(b1-4)GlcNAc(b1-3)Gal(b1-4)GlcNAc(b1-3)Gal(b1-4)GlcNAc(b1-2)Man(a1-6)]Man(b1-4)GlcNAc(b1-4)GlcNAc
# How it was run: as §1
# [22] = target: Gal(b1-4)GlcNAc(b1-3)Gal(b1-4)GlcNAc(b1-3)Gal(b1-4)GlcNAc(b1-3)Gal(b1-4)GlcNAc(b1-3)Gal(b1-4)GlcNAc(b1-2)Man(a1-3)[Gal(b1-4)GlcNAc(b1-3)Gal(b1-4)GlcNAc(b1-3)Gal(b1-4)GlcNAc(b1-3)Gal(b1-4)GlcNAc(b1-3)Gal(b1-4)GlcNAc(b1-2)Man(a1-6)]Man(b1-4)GlcNAc(b1-4)[Fuc(a1-6)]GlcNAc
# How it was run: as §1
# [23] = target: Gal(b1-4)GlcNAc(b1-3)GalNAc
# How it was run: as §1
# Gal3S(b1-4)GlcNAc = target: Gal3S(b1-4)GlcNAc
# How it was run: as §1
binder,measurement,setting,value
B1,glycan array binding signal (z-score),[1],-0.173
same,glycan array binding signal (z-score),[2],-0.213
same,glycan array binding signal (z-score),[3],3.91
same,glycan array binding signal (z-score),[4],3.09
same,glycan array binding signal (z-score),[5],-0.235
same,glycan array binding signal (z-score),[6],-0.325
same,glycan array binding signal (z-score),[7],-0.207
same,glycan array binding signal (z-score),[8],-0.289
same,glycan array binding signal (z-score),[9],2.67
same,glycan array binding signal (z-score),Fuc(a1-3)GlcNAc,-0.151
same,glycan array binding signal (z-score),[10],-0.174
same,glycan array binding signal (z-score),[11],2.59
same,glycan array binding signal (z-score),[12],-0.014
same,glycan array binding signal (z-score),[13],0.636
same,glycan array binding signal (z-score),[14],-0.281
same,glycan array binding signal (z-score),[15],-0.238
same,glycan array binding signal (z-score),Gal(b1-2)Gal,0.077
same,glycan array binding signal (z-score),Gal(b1-3)Gal,4.26
same,glycan array binding signal (z-score),Gal(b1-3)Gal(b1-4)GlcNAc,2.99
same,glycan array binding signal (z-score),Gal(b1-3)GalNAc,3.86
same,glycan array binding signal (z-score),Gal(b1-3)GalNAc(b1-3)Gal,14.5
same,glycan array binding signal (z-score),[16],11.1
same,glycan array binding signal (z-score),[17],2.46
same,glycan array binding signal (z-score),[18],3.63
same,glycan array binding signal (z-score),[19],-0.238
same,glycan array binding signal (z-score),[20],-0.19
same,glycan array binding signal (z-score),[21],-0.022
same,glycan array binding signal (z-score),[22],-0.165
same,glycan array binding signal (z-score),[23],-0.111
same,glycan array binding signal (z-score),Gal3S(b1-4)GlcNAc,-0.261
